The test system of assay [1] is PRMT1 (protein arginine N-methyltransferase 1). Nature of the assay: PRMT1 binders on small-molecule microarrays, primary screen, biochemical, small-molecule microarray, 635 nm fluorescence (AID 1088).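 Note: binding of Prmt1 protein to compounds spotted on small-molecule microarray slides.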 The note with it: small-molecule microarray binding, higher = more signal.
The nature of assay [2]: yeast growth modulation, basal conditions, primary screen, YJM789 clinical isolate, OD600, 24 h (AID 1089).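 Note: growth of clinical yeast isolate S. cerevisiae YJM 789 seeded 1000 cells per well; test concentration not given here.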 The note with it: S. cerevisiae YJM789 growth, higher = more signal, called active from +8 up or from −8 down.
Assay [3] is described as follows: fission yeast growth modulation, primary screen, strain 972, OD600, 24 h, no modulator (AID 1090).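 Note: basal condition with compound alone and no growth modifier present; test concentration not given here.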 To be noted: S. pombe 972 growth, higher = more signal, called active from +8 up or from −8 down.
The nature of assay [4]: S. cerevisiae growth modulation with rapamycin, primary screen, strain BY4716, OD600, 96 h (AID 1091). Note: test concentration not given here. To be noted: higher = more signal, called active from +8 up or from −8 down.
In assay [5] the target is Torsin-1A-interacting protein 2 (Homo sapiens) (UniProt Q8NFQ8). Nature of the assay: LULL1 binders on small-molecule microarray, primary screen, cell lysate, human LULL1 lysate, 635/667 nm fluorescence (AID 1092).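 Note: probe is lysate of COS7 cells overexpressing human LULL1; score merges per-feature 667 nm fluorescence with signal-to-noise.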 The note with it: hLULL1 lysate binding, 635 nm fluorescence, higher = more signal.
Assay [6] is described as follows: E. coli growth modulation, two-sided OD650, primary screen, E. coli filamentation project, strain DRC41, 24 h (AID 1093).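 Note: MC1000 strain lacking acrAB efflux and sulA so SOS filamentation is blocked; test concentration not given here.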 To be noted: OD650, 24 h, higher = more signal, called active from +8 up or from −8 down.
The nature of assay [7]: small-molecule microarray binders of probe aLefty2, primary screen, biochemical, biotinylated probe, 635/667 nm fluorescence (AID 1094).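 Note: score merges spot fluorescence near 667 nm with spot signal-to-noise ratio.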 The note with it: higher = more signal.
In assay [8] the test system is Noggin (protein binding on small-molecule microarray). Kind of assay: Noggin binders on small-molecule microarray, primary screen, biochemical, 635/667 nm fluorescence (AID 1095).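 Note: score merges 667 nm feature fluorescence with signal to noise over triplicate slides.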 To be noted: 635 nm fluorescence, higher = more signal.
The target of assay [9] is Neurogenic locus notch homolog protein 3 (Homo sapiens) (UniProt Q9UM47). Kind of assay: NOTCH3 binders on small-molecule microarray, primary screen, biochemical, 635/667 nm fluorescence (AID 1096). The note with it: NOTCH3 binding, 635 nm fluorescence, higher = more signal.
Assay [10] can be described thus: small-molecule microarray binders of probe aEGFR, primary screen, biochemical, biotinylated probe, 635/667 nm fluorescence (AID 1097).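 Note: probe is a biotinylated anti-EGFR antibody binding compounds printed on slides; score combines fluorescence near 667 nm and signal to noise of each spot.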 The note with it: higher = more signal.
Assay [11] has as its system Plasmodium falciparum Sir2 (PF13_0152, Sir2A). Kind of assay: pfSir2 binders on small-molecule microarrays, primary screen, biochemical, small-molecule microarray, 635 nm fluorescence (AID 1098).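 Note: score merges spot fluorescence intensity with its signal-to-noise ratio.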 The note with it: small-molecule microarray binding, fluorescence 635 nm; higher = more signal.
A short description of assay [12]: small-molecule microarray binders of probe aDKK1, primary screen, biochemical, biotinylated probe, 635/667 nm fluorescence (AID 1099).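 Note: score merges 667nm spot fluorescence with signal to noise across triplicate slides; reference of the scale not given here.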 To be noted: higher = more signal.
A short description of assay [13]: small-molecule microarray binders of probe aCHRDL2, primary screen, biochemical, biotinylated probe, 635/667 nm fluorescence (AID 1100). To be noted: higher = more signal.
The nature of assay [14]: splicing luciferase reporter signal modulators, primary screen, spliceosome inhibition project, cell-based, HEK293, splice +/- reporter (AID 1101).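 Note: HEK293 cells carrying a splicing-competent luciferase reporter gene; test concentration not given here.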 The note with it: luminescence, 24 h, higher = more signal, called active from +8 up or from −8 down.
Assay [15] addresses Fibroblast growth factor 10 (Homo sapiens) (UniProt O15520). Nature of the assay: FGF10 binders on small-molecule microarrays, primary screen, biochemical, small-molecule microarray, 635 nm fluorescence (AID 1102). The note with it: FGF10 binding, fluorescence 635 nm, higher = more signal.
Assay [16] has as its system glycogen synthase kinase-3 (GSK3A per assay name; protocol says GSK3B). Nature of the assay: GSK3 binders on small-molecule microarrays, primary screen, biochemical, small-molecule microarray, 635 nm fluorescence, GSK3A (AID 1103). Note: the record names both GSK3A and GSK3B. To be noted: small-molecule microarray binding, fluorescence 635 nm; higher = more signal.
For assay [17], the target named is Epidermal growth factor receptor (Homo sapiens) (UniProt P00533). Kind of assay: EGFR binders on small-molecule microarrays, primary screen, biochemical, small-molecule microarray, 635 nm fluorescence (AID 1104).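 Note: score merges 667 nm emission intensity with spot signal to noise over triplicate slides.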 To be noted: EGFR binding, higher = more signal.
In assay [18] the target is Follistatin-related protein 3 (Homo sapiens) (UniProt O95633). Nature of the assay: FSTL3 binders on small-molecule microarrays, primary screen, biochemical, small-molecule microarray, 635 nm fluorescence (AID 1105).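 Note: score merges emission near 667 nm and signal to noise per printed spot across three slides.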 The note with it: FSTL3 binding, higher = more signal.
The target of assay [19] is Dickkopf-related protein 1 (Homo sapiens) (UniProt O94907). Nature of the assay: DKK1 binders on small-molecule microarrays, primary screen, biochemical, small-molecule microarray, 635 nm fluorescence scan (AID 1106).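 Note: score merges emission near 667 nm with signal to noise over three replicate slides.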 The note with it: DKK1 binding, higher = more signal.
The subject of assay [20] is Inhibin beta A chain (activin A). Nature of the assay: INHBA (activin A) binders on microarrays, primary screen, biochemical, small-molecule microarray, 635 nm fluorescence scan (AID 1107).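 Note: mouse activin A protein probed at 4.33 µg/mL on printed slides; score merges bound-protein fluorescence near 667 nm with spot signal-to-noise.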 To be noted: small-molecule microarray binding, higher = more signal.

Calls of active or inactive are those of the source.

Sequence of Neurogenic locus notch homolog protein 3 (Homo sapiens) (Q9UM47 whole entry, looked up): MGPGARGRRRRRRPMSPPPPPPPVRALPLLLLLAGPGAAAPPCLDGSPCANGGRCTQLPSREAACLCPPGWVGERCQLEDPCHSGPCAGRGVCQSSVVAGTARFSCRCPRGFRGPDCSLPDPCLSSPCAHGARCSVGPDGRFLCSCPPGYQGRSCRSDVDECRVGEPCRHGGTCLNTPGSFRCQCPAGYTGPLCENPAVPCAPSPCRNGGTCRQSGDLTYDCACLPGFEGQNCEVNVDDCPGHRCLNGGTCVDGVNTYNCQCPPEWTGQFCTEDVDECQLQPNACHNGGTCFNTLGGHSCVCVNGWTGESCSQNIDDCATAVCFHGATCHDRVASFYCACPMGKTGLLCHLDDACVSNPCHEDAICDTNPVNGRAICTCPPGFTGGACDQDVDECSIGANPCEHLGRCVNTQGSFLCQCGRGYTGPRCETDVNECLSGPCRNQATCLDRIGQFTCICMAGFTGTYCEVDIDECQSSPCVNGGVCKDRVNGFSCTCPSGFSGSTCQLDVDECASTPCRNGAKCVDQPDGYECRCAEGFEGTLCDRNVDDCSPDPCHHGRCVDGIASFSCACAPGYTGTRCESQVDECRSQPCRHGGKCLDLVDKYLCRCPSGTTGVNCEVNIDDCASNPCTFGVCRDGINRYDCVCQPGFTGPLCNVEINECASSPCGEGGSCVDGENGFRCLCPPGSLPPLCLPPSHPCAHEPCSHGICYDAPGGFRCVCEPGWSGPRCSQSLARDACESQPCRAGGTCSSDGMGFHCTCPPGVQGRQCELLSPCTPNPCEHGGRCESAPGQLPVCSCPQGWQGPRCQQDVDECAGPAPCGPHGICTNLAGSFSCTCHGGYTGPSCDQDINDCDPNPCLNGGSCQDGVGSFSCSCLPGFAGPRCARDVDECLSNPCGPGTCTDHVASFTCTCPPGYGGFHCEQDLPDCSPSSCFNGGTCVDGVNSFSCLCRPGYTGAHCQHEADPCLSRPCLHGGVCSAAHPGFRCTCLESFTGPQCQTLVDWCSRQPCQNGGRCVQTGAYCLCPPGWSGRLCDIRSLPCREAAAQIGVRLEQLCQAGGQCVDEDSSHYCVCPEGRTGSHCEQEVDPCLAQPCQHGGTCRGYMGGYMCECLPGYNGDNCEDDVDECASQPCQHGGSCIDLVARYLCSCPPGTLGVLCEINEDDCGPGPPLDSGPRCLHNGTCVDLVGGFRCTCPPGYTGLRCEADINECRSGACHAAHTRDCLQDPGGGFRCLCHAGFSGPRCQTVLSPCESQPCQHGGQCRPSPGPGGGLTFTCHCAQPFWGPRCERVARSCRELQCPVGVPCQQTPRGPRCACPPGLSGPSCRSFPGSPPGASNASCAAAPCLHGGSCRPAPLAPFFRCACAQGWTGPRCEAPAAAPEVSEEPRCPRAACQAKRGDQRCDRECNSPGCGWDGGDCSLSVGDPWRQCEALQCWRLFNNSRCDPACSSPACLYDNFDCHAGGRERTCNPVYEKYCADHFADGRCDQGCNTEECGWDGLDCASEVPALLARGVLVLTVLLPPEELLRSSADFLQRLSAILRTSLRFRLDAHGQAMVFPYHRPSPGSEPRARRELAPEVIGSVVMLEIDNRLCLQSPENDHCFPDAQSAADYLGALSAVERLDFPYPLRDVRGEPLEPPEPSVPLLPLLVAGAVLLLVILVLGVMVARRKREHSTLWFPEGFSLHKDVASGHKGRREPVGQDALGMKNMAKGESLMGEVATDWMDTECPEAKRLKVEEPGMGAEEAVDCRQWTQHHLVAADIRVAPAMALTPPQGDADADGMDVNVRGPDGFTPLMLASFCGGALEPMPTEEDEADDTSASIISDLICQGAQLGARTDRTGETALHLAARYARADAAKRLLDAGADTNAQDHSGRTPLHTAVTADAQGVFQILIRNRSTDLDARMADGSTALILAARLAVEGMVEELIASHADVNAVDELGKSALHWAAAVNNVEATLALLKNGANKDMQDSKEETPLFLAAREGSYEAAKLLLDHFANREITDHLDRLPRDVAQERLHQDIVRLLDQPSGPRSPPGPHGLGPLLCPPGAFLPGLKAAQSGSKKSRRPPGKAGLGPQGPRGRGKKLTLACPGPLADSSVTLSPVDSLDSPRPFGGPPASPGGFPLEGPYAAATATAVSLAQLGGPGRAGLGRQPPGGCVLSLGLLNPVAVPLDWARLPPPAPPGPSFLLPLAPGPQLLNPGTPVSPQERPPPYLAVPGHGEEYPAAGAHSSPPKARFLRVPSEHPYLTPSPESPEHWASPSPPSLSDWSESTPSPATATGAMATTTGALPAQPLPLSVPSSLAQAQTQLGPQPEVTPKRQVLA
Sequence of Epidermal growth factor receptor (Homo sapiens) (P00533 whole entry, looked up): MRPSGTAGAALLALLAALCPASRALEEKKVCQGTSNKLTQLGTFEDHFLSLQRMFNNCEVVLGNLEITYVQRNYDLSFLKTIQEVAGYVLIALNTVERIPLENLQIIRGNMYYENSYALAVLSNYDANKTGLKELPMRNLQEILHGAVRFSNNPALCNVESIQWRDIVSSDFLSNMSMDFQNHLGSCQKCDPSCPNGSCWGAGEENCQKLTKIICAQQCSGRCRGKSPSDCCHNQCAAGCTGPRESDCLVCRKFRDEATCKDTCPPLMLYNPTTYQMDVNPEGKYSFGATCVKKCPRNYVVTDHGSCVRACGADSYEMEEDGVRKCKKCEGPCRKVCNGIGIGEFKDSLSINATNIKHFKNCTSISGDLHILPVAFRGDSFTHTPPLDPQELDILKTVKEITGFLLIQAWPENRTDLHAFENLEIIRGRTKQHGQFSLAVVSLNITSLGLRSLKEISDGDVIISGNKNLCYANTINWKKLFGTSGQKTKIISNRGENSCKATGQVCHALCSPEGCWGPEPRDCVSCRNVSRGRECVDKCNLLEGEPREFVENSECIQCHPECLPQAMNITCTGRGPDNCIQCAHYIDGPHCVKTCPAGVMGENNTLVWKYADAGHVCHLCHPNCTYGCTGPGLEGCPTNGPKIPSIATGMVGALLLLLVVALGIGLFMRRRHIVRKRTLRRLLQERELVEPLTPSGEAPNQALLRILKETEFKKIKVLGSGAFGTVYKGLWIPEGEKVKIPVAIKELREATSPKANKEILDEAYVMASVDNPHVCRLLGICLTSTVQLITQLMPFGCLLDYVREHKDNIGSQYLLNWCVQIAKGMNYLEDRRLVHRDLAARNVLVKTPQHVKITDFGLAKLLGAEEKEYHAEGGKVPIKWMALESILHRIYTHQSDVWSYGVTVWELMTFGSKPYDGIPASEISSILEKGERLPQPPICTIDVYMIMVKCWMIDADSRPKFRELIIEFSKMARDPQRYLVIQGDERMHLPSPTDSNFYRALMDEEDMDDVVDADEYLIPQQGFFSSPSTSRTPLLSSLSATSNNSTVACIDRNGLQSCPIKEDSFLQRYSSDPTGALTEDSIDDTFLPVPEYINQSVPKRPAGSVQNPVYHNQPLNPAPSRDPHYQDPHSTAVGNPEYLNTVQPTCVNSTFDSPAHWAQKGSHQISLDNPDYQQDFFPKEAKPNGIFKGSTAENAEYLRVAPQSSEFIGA
Sequence of Follistatin-related protein 3 (Homo sapiens) (O95633 whole entry, looked up): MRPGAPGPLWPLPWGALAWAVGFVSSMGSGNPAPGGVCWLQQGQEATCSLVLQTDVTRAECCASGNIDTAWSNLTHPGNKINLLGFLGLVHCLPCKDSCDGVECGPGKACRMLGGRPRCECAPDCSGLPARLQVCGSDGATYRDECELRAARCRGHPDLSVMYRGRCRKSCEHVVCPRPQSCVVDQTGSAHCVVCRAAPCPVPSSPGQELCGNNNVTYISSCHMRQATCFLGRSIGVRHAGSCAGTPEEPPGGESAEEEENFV
Sequence of Torsin-1A-interacting protein 2 (Homo sapiens) (Q8NFQ8 whole entry, looked up): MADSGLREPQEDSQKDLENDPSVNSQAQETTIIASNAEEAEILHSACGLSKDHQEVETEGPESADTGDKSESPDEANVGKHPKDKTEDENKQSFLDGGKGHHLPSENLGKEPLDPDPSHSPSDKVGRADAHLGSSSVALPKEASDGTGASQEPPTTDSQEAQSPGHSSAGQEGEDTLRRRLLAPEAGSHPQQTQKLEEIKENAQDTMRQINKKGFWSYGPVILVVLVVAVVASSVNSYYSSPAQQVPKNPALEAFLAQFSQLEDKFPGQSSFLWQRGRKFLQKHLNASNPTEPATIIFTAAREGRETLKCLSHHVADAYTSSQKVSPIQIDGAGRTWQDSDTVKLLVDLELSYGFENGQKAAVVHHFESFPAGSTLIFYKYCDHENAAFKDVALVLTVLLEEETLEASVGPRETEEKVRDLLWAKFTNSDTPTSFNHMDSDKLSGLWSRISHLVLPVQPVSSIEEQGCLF
Sequence of Fibroblast growth factor 10 (Homo sapiens) (O15520 whole entry, looked up): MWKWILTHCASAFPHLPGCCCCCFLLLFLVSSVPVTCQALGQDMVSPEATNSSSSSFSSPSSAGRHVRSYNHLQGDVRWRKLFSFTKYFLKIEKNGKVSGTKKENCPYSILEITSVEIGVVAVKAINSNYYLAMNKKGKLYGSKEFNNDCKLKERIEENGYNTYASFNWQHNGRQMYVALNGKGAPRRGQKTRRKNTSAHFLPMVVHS
Sequence of Dickkopf-related protein 1 (Homo sapiens) (O94907 whole entry, looked up): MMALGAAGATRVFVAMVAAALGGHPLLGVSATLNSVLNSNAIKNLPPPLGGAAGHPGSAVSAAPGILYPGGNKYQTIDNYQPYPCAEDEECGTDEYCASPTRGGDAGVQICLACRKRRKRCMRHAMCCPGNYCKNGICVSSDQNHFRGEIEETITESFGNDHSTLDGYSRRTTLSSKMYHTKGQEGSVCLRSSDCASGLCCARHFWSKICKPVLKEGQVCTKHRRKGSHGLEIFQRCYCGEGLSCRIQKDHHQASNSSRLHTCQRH

On to `CC(C)C[C@@H]1NC(=O)[C@@H]2C[C@H](C(=O)O)[C@H](c3ccc(O)cc3)N2C1=O`, for which the composite z-score in assay [1] was 1.54; in [5] it was 1.77; in assay [7], -0.0433; in assay [8], 1.02; in assay [9], 1.09; in assay [10], 0.0226. Also, the composite z-score stood at 1.44 in assay [11]; 0.361 in assay [12]; 0.383 in assay [13]; 0.914 in assay [15]; 1.31 in assay [16]; 0.801 in assay [17]. Besides, the composite z-score in [18] was 1.25; in assay [19], 0.976; in assay [20] it was -0.0021. The z-score in [2] is -1.45 (inactive); in assay [3] it was -1.34 (inactive); in assay [4], -0.42 (inactive); in [6], 2.31 (inactive); in [14], -0.687 (inactive).
Turning to `CC(=O)n1cc(C(O)C2C=CC3C(=O)N(c4ccccc4)C(=O)C3N2Nc2ccccc2F)c2ccccc21` (stereo not given), the composite z-score in assay [1] was 0.799; in assay [5], 2.51; in assay [7], -0.138; in assay [8], -0.872; in assay [9], -0.382; in assay [10], -0.146. In addition, the composite z-score in assay [11] is 1.76; in assay [12] it was -0.167; in [13] it was 0.483; in assay [15], -0.191; in assay [16], -0.0798; in assay [17], -0.801. Moreover, the composite z-score in assay [18] was -0.638; in assay [19] it was -1.18; in assay [20] it was -0.551. The z-score is -0.626 (inactive) in assay [2]; -0.169 (inactive) in assay [3]; -1.6 (inactive) in assay [4]; 1.01 (inactive) in [6]; -1.68 (inactive) in assay [14].
Turning to `CCCCCN1CC=CC23O[C@@H]4C=CCOC(=O)[C@@H]4[C@H]2C(=O)N(CCCCCO)[C@@H]3C1=O` (stereo not given in full), the composite z-score in assay [1] is 0.421; in [5], 1.59; in assay [7] it was -0.121; in assay [8], -0.361; in assay [9] it was 0.103; in assay [10] it was -0.167. Further, the composite z-score is 1.37 in assay [11]; -0.181 in [12]; 0.398 in assay [13]; -0.893 in [15]; -1.15 in assay [16]; -0.728 in assay [17]. Moreover, the composite z-score in assay [18] is -0.52; in [19], -0.63; in assay [20], 0.676. Besides, the z-score in assay [2] was -1.16 (inactive); in assay [3], 0.249 (inactive); in assay [4], -1.02 (inactive); in assay [6] it was 2.58 (inactive); in [14] it was -0.522 (inactive).
For the molecule `COc1cc2c(cc1O)C(c1ccc(CN3CCCC3)cc1)N(Cc1cccc(OC(F)(F)F)c1)CC2` (stereo not given), the composite z-score in assay [1] was found to be 0.996; in [5], 3.04; in assay [7] it was 0.045; in assay [8] it was 0.0433; in assay [9], 0.499; in assay [10], 0.213. The composite z-score amounted to 1.02 in assay [11]; 0.422 in assay [12]; 0.414 in assay [13]; 0.15 in assay [15]; 0.213 in [16]; 0.576 in [17]. The composite z-score in assay [18] came to 0.81; in assay [19] it was 0.36; in assay [20], 1.44. Besides, the z-score was -26.1 (active) in [2]; -20.2 (active) in [3]; -3.95 (inactive) in [4]; -6.17 (inactive) in assay [6]; -2.59 (inactive) in assay [14].

For the origin of these results see PubChem BioAssay.
